Source: PubChem
SENP6 block = inhibitors of human SENP6 protease | Recombinant SENP6 catalytic domain, aminoluciferin luminescence | inhibition, % at 10 µM | 1.8% of 330,000 active | Q9GZR1 | AID 2599;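 active = inhibition above about 50% at the single tested dose, limit read from the data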
SENP8 block-1 = blocks the human protease SENP8; purified SENP8, Z-RLRGG-aminoluciferin cleavage, luminescence; inhibition, % at 10 µM; 1.2% of 330,000 active; in the data active = inhibition above about 50%
EBI2 antag = antagonists of human EBI2 receptor. inhibition, % at 5 µM. EBI2 beta-arrestin recruitment, luminescence, 7a,25-OHC stimulated. 0.81% of 360,000 active; in the data active = inhibition above about 38%;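 note: enzyme fragment complementation signal reports receptor beta-arrestin coupling in cells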
AHR act = activates the human aryl hydrocarbon receptor; P35869; AHR-responsive luciferase reporter cells, luminescence; activation, % at 5 µM; 2.5% of 320,000 active; in the data active = activation above about 47%
SENP7 block = SENP7 protease inhibition; inhibition, % at 5 µM; recombinant SENP7, Z-RLRGG-aminoluciferin luminescence, 40 min; 1.5% of 330,000 active; Q9BQF6;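 active = inhibition above about 50% at the single test dose, limit read from the data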
Target sequence (Q9BQF6 706-1050 limits assumed): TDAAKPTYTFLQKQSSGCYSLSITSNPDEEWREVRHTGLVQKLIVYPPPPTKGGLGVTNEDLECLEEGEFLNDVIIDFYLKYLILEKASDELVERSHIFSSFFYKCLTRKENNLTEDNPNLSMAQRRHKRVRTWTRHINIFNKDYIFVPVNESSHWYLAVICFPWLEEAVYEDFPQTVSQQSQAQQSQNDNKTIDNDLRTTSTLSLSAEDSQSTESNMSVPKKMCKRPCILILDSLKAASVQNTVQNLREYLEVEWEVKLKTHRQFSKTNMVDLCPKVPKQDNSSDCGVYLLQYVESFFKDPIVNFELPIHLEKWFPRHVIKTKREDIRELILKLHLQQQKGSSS
SENP8 block-2 = blocks human SENP8 cleavage of Nedd8 substrate; Q96LD8; 0.64% of 360,000 active; recombinant SENP8, Nedd8 substrate fluorescence; inhibition, % at 20 µM; in the data active = inhibition mostly above about 40%, no sharp cut-off; inactive = mostly below about 27%
SENP8 confirm = confirmation of human SENP8 protease inhibitors. Recombinant SENP8, Z-RLRGG-aminoluciferin luminescence, 60 min. shares compounds with SENP7 block. 40% of 6,200 active. inhibition, % at 12.5 µM;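 active = mean inhibition across replicates above about 50%, limit read from the data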
SENP6 conf = human SENP6 inhibition, confirmed | shares compounds with SENP7 block | recombinant SENP6, Z-RLRGG-aminoluciferin luminescence | inhibition, % at 12.5 µM | 58% of 6,200 active | AID 488915
SENP7 conf = human SENP7 inhibition, confirmed; shares compounds with SENP7 block; recombinant SENP7, Z-RLRGG-aminoluciferin luminescence, 40 min; 69% of 6,200 active; inhibition, % at 12.5 µM
Casp3 SENP sel = caspase-3 inhibition (SENP selectivity assay); purified caspase-3, Z-DEVD-aminoluciferin luminescence, 60 min; inhibition, % at 12.5 µM; 60% of 6,200 active; AID 488918; shares compounds with SENP7 block;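 active = mean inhibition above about 50%, limit read from the data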
SENP luc ctr = interferes with luciferase luminescence in SENP counter-screen | shares compounds with SENP7 block | AID 488919 | 39% of 6,200 active | Pre-incubated SENP8/Z-RLRGG-aminoluciferin, luciferase luminescence interference | inhibition, % at 12.5 µM;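 active = mean inhibition above about 50% when retested at one dose, limit read from the data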
Each line names hits and unclear results; the compound was inactive in the other large screens (follow-up assays come after a bar, where shown). In the library only some 5% were active in any assay of this set; here they are far more common.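 Rule for the calls, unless noted: active = mean inhibition above about 50% in the one-dose retest (limit read from the data); inactive = the rest.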

CCc1nnc(NC(=O)c2ccc3ccccc3n2)s1	none
CCOC(=O)CNC(=O)CSc1cc(C)nc2ccc(OC)cc12	none
COc1ccc(N/N=C(/N=Nc2nc(C)cc(=O)[nH]2)c2ccccc2)cc1	SENP6 block 68 | SENP8 confirm inactive | SENP6 conf inactive | SENP7 conf inactive | Casp3 SENP sel inactive | SENP luc ctr inactive
COc1ccccc1N1CCN(C(=O)c2oc3ccccc3c2C)CC1	none (no result: SENP6 block, SENP8 block-1, AHR act, SENP7 block)
CCc1nnc(NC(=O)CN2CCOCC2)s1	SENP7 block 99 | SENP8 confirm inactive | SENP6 conf inactive | SENP7 conf inactive | Casp3 SENP sel inactive | SENP luc ctr inactive
Cn1nc(C(=O)Nc2ccc3c(c2)OCCO3)cc1C(=O)O	SENP6 block 56, SENP7 block 66 | SENP8 confirm 56 | SENP6 conf 54 | SENP7 conf 86 | Casp3 SENP sel 85 | SENP luc ctr 64
O=S(=O)(O)c1ccc(Cl)c(Cl)c1	none (no result: SENP6 block, SENP8 block-1, AHR act, SENP7 block)
CN=c1scc(-c2ccccc2F)n1/N=C/c1ccc[nH]1	SENP8 block-1 90.8 | SENP8 confirm 98.2 | SENP6 conf 99.5 | SENP7 conf 102.6 | Casp3 SENP sel 96.0 | SENP luc ctr 97.4
O=C(ONc1ccc(N=NC(=O)c2ccccc2O)cc1)c1ccccc1	SENP6 block 91, SENP8 block-1 85, SENP7 block 56 | SENP8 confirm inactive | SENP6 conf inactive | SENP7 conf inactive | Casp3 SENP sel 85 | SENP luc ctr inactive
CCOC(=O)c1c(S(=O)(=O)N2CCN(Cc3ccccc3)CC2)c(C)n(C)c1C	none
O=C(Nc1ccc2nccnc2c1)c1cnccn1	none
O=C(NC(=S)Nc1ccc(NC(=O)c2cccs2)cc1)c1cc2ccccc2o1	none
COc1ccc(-c2cc(C(=O)Nc3cccc(C(C)=O)c3)no2)cc1	none
COc1ccc(CCNC(=O)C2CCN(C(=O)c3ccc(C(C)(C)C)cc3)CC2)cc1	none
CCCNC(=O)CSc1nnc(-c2ccccc2Br)n1-c1cccc(C(F)(F)F)c1	SENP7 block 54.2 | SENP8 confirm inactive | SENP6 conf inactive | SENP7 conf inactive | Casp3 SENP sel inactive | SENP luc ctr inactive
COc1ccccc1C(=O)Nc1nnc(-c2ccccc2)s1	none
C1=CC2=NC34CCCCC3CC3=C(CCCC3)N4C2=CC1=NC1CCCCC1 (configuration not stated)	SENP6 block 51 | SENP8 confirm inactive | SENP6 conf inactive | SENP7 conf inactive | Casp3 SENP sel inactive | SENP luc ctr inactive
COc1cc2c(C#N)c(N3CCc4ccccc4C3)nc(N)c2c(N)n1	SENP6 block 83, SENP8 block-1 80 | SENP8 confirm inactive | SENP6 conf inactive | SENP7 conf inactive | Casp3 SENP sel inactive | SENP luc ctr inactive
CCOc1ccc2c(c1)c(N=Nc1cccc(C(=O)O)c1)c(O)n2C	none
Cc1ccc(NC(=S)NCCc2ccccc2)nc1	none
c1ccc(CNc2ncnc3nc[nH]c23)nc1	none
O=C(COC(=O)/C=C/c1ccccc1)NCCc1ccc(F)cc1	none
Cc1nc2oc3ccc(Cl)cc3c(=O)c2cc1C(=O)O	SENP6 block 78.6, SENP8 block-1 69.5, SENP7 block 79.3 | SENP8 confirm 81.7 | SENP6 conf 81.1 | SENP7 conf 96.2 | Casp3 SENP sel 94.2 | SENP luc ctr 76.1
Cc1c(NC(=O)c2cc(CC(C)C)on2)c(=O)n(-c2ccccc2)n1C	SENP7 block 55 | SENP8 confirm inactive | SENP6 conf inactive | SENP7 conf inactive | Casp3 SENP sel inactive | SENP luc ctr inactive
